# Source: PubChem BioAssay (NCI)
# Compounds without any hit were thinned out: in the full panel of roughly 83,000, 20% have a hit.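 Assay: single dose, 48 h. Readout: percent growth (0 = no net growth; negative = cell death). Active: <10.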 Values without a mark were called inactive. Active and inactive are the calls of the source.
# System: MDA-MB-468 breast
# Test: NCI-60 one-dose screen, 48 h (100 = growth as untreated, 0 = no growth, -100 = all killed)
# Details: 10 µM unless noted
row,SMILES,growth
1,Clc1ccc(-c2n[nH]c3c2Cc2ccccc2-3)cc1Cl,75.3%
2,O=C(CCl)N1CCCc2ccccc21,80.9%
3,CC1CC(C(C)(C)C)C(=O)C(C(C)(C)C)C1 (stereo not given),99.8%
4,COc1ccc(S(=O)(=O)NCCNc2nccc(-c3c(-c4cccc(F)c4)nc4sccn34)n2)cc1,23.3%
5,Cc1ccc2[nH]c(=O)c3c(c2c1)Oc1ncn2nc(-c4ccco4)nc2c1C3c1ccc(Cl)cc1 (stereo not given),96.4%
6,CC(C)NC1CCC(Nc2ccnc3cc(Cl)ccc23)CC1 (stereo not given),62.3%
7,CN(C)CCn1c(=O)c2c3cc4c(cc3n(CCN(C)C)c2c2ccc(Cl)cc21)OCO4,41%
8,CCN(CC)CCCC(C)NCCCNc1cccc2cccnc12 (stereo not given),90%
9,CCc1ccc(Nc2ncnc3c2cnn3-c2cccc(Br)c2)cc1,91%
10,O=C(N/N=C/[C@@H](O)[C@H](O)[C@H](O)CO)c1ccc(NC(=O)c2cccnc2)cc1,101%
11,CCCCCCCCCNCCCCCCCCC,22.5%
12,CCN(CC)CCNc1ccc([N+](=O)[O-])c2sc3cc(Cl)ccc3c(=O)c12,92.6%
13,O=[N+]([O-])c1ccccc1NC1c2ccccc2Oc2ccccc21,30.6%
14,Cc1ccc(OCCOCCOCCOc2ccc(C)n(O)c2=S)c(=S)n1O,12.1%
15,O=C(CSC(=S)n1cnnc1)NC(=O)c1ccccc1,119%
16,CCOC(=O)c1ccc2c(c1)nc(-c1ccc(OCc3ccccc3)c(OC)c1)n2-c1cc(C(C)(C)C)[nH]n1,77%
17,C#Cc1cccc(NC(=O)c2cccc(NC(=O)CCl)c2)c1,-52.7% [8.25 µM] (active)
18,COc1cc2cc(Oc3ccc(NC(=O)c4cccc(C(F)(F)F)c4)cc3)c(C)nc2cc1OCCN1CCCCC1,37.6%
19,Cc1[nH]c(C(=O)Nc2ccccc2OC2CCN(CCN3CCOCC3)CC2)c(Cl)c1Cl,91.6%
20,O=Nc1ccc(Nc2ccccc2)cc1,-8.9% (active)
21,CC(C)Oc1nc2c(c(=O)n(C)c(=O)n2C)n1C,109%
22,O=C1/C(=C/c2ccccc2)CCC/C1=C\c1ccccc1,63.2%
23,COc1ccc(/C=c2\c(=O)n(-c3ccccc3)c3nn4c(n23)=NNC42CCCCC2)cc1,110%
24,O=[N+]([O-])c1ccc(Oc2nc(Nc3ccc(O[C@H]4CO[C@H]5[C@@H]4OC[C@@H]5O)c(Cl)c3)ncc2F)c(Cl)c1,15.8%
25,CCN1CCN(c2ccc(NC(=O)Nc3ccc4c(ccn4-c4ccnc(C(=O)NC)c4)c3)cc2C(F)(F)F)CC1,65.9%
